# Out of some 39,000 compounds screened, about 3,300 (8.5%) were called active. This is one part of a sample in which actives are shown more often than they occur.
# Test system: HepG2
# Assay: cytotoxicity call (relative viability < 0.9)
# Details: 10 µM
row,SMILES,cytotoxicity call
1,C[C@H]1CCCCO[C@H](CN(C)S(=O)(=O)c2ccc(Cl)cc2)[C@@H](C)CN([C@@H](C)CO)C(=O)c2cc(NC(=O)Nc3cccc4ccccc34)ccc2O1,inactive
2,C[C@H](CO)N1C[C@H](C)[C@H](CN(C)C(=O)Nc2ccc(C(F)(F)F)cc2)Oc2ccc(NC(=O)CCCCCC(=O)Nc3ccccc3N)cc2C1=O,active
3,CC1=CC[C@H](C(C)(C)O)CC1,inactive
4,C[C@@H]1CN([C@@H](C)CO)C(=O)Cc2cc(NC(=O)Nc3ccc4c(c3)OCO4)ccc2O[C@H]1CN(C)Cc1ccc(Oc2ccccc2)cc1,inactive
5,C[C@@H]1CN([C@H](C)CO)C(=O)Cc2cc(NC(=O)CCC(F)(F)F)ccc2O[C@@H]1CN(C)Cc1ccc(Oc2ccccc2)cc1,active
6,C[C@H](CO)N1C[C@H](C)[C@H](CN(C)Cc2ccc(C(F)(F)F)cc2)OCCCC[C@H](C)Oc2ccc(N(C)C)cc2C1=O,inactive
7,C[C@H](CO)N1C[C@H](C)[C@@H](CN(C)Cc2ccc(Oc3ccccc3)cc2)Oc2ccc(NC(=O)Nc3ccc4c(c3)OCO4)cc2CC1=O,inactive
8,Nc1nnc(N[C@H]2CCCCNC2=O)[nH]1,inactive
9,C[C@@H]1CCCCO[C@H](CN(C)Cc2ccc(C(F)(F)F)cc2)[C@@H](C)CN([C@H](C)CO)C(=O)c2cc(NC(=O)CCC(F)(F)F)ccc2O1,inactive
10,C[C@@H]1CN([C@@H](C)CO)C(=O)c2cccc(NS(=O)(=O)c3ccc(Cl)cc3)c2O[C@H]1CN(C)Cc1ccc(Cl)c(Cl)c1,inactive
11,C[C@@H]1CCCCO[C@@H](CN(C)C(=O)Nc2ccc(F)cc2)[C@H](C)CN([C@H](C)CO)C(=O)c2cc(NC(=O)NC3CCCCC3)ccc2O1,inactive
12,C[C@@H]1CN([C@@H](C)CO)C(=O)c2cccc(NS(=O)(=O)c3ccccc3)c2O[C@@H]1CN(C)S(=O)(=O)c1cccs1,inactive
13,Cc1noc(C)c1NC(=O)Nc1ccc2c(c1)C(=O)N([C@@H](C)CO)C[C@@H](C)[C@@H](CN(C)Cc1ccncc1)OCCCC[C@H](C)O2,inactive
14,C[C@@H]1CCCCO[C@H](CN(C)C(=O)C2CCCCC2)[C@@H](C)CN([C@@H](C)CO)C(=O)c2cc(NS(=O)(=O)c3ccc(F)cc3)ccc2O1,inactive
15,C[C@@H]1CN([C@H](C)CO)C(=O)c2cc(NS(=O)(=O)c3ccc(F)cc3)ccc2O[C@@H](C)CCCCO[C@H]1CN(C)CC1CCCCC1,active
16,Cc1ccc(S(=O)(=O)Nc2ccc3c(c2)CC(=O)N([C@H](C)CO)C[C@@H](C)[C@H](CN(C)Cc2ccc(Cl)c(Cl)c2)O3)cc1,inactive
17,C[C@@H]1CCCCO[C@@H](CN(C)CC2CCCCC2)[C@H](C)CN([C@H](C)CO)C(=O)c2cc(NS(=O)(=O)c3ccc(F)cc3)ccc2O1,inactive
18,CO[C@H]1O[C@H](COC(=O)NCCCCCC(=O)NO)[C@@H](OC(=O)c2ccccc2)[C@H](OC(=O)Nc2ccccc2-c2ccccc2)[C@@H]1OC(=O)Nc1ccccc1-c1ccccc1,active
19,O=C1c2c(O)cc(CO)cc2C(OC2OC(CO)C(O)C(O)C2O)c2cccc(OC3OC(CO)C(O)C(O)C3O)c21 (configuration not stated) [CASANTHRANOL [cascaroside A shown] ],inactive
20,CC(C)(C)OC(=O)C[C@@H]1CC=CC[C@@H](CC(=O)NCCO)C(=O)N[C@@H](Cc2c[nH]c3ccccc23)COC1=O,inactive

row,SMILES,cytotoxicity call
1,CC(=O)Nc1ncc(CN2CCOCC2)s1,inactive
2,C[C@H](CO)N1C[C@H](C)[C@H](CN(C)Cc2ccc(Oc3ccccc3)cc2)Oc2ccc(NC(=O)Cc3ccccc3)cc2C1=O,inactive
3,Cc1noc(C)c1NC(=O)N(C)C[C@@H]1OCCCC[C@H](C)Oc2ccc(NS(=O)(=O)c3cccs3)cc2C(=O)N([C@@H](C)CO)C[C@H]1C,inactive
4,Cc1noc(C)c1S(=O)(=O)N(C)C[C@H]1Oc2ccc(NS(=O)(=O)c3cccs3)cc2CC(=O)N([C@@H](C)CO)C[C@H]1C,inactive
5,C[C@@H]1CN([C@H](C)CO)C(=O)c2cc(NC(=O)NC3CCCCC3)ccc2O[C@@H](C)CCCCO[C@H]1CN(C)C(=O)Nc1ccc(C(F)(F)F)cc1,inactive
6,C[C@@H]1CN([C@@H](C)CO)C(=O)c2cccc(NS(=O)(=O)c3ccccc3)c2O[C@@H]1CN(C)Cc1ccc(Cl)c(Cl)c1,inactive
7,COCC(=O)N1C[C@H](C)[C@H](OC)CN(C)C(=O)c2ccc(NC(=O)c3ccc(OC)cc3)cc2OC[C@@H]1C,inactive
8,COC(=O)c1c(CC[C@@H](CO)NC(=O)N2CCC[C@H]2Cn2cc(Cc3ccccc3)nn2)oc(C(C)=O)c1C(=O)OC,inactive
9,C[C@H](CO)N1C[C@H](C)[C@H](CN(C)C(=O)C2CCCCC2)OCCCC[C@H](C)Oc2ccc(NS(=O)(=O)c3ccccc3)cc2C1=O,inactive
10,O=C(CCn1ccc(=O)[nH]c1=O)Nc1ccc2c(c1)NC(=O)CO2,inactive
11,Cc1ccc(S(=O)(=O)Nc2ccc3c(c2)C(=O)N([C@H](C)CO)C[C@H](C)[C@H](CN(C)CC2CCCCC2)OCCCC[C@@H](C)O3)cc1,inactive
12,CC(C)c1cccc(C(C)C)c1NC(=O)Cc1cccs1,inactive
13,C[C@@H]1CN([C@@H](C)CO)C(=O)c2cccc(NS(=O)(=O)c3ccc(F)cc3)c2O[C@@H]1CN(C)S(=O)(=O)c1ccc(F)cc1,active
14,CC(C)C(=O)[C@@H]1C(=O)O[C@@H](c2ccoc2)[C@]2(C)[C@H](O)[C@@H](O)[C@@]34O[C@]5(C)O[C@]3([C@H]12)[C@H](O)[C@@]1(O)[C@H](O)[C@]2(C)C[C@]1(O5)[C@@]4(C)[C@H]2CC(=O)O,active
15,C[C@H]1CN([C@@H](C)CO)S(=O)(=O)c2ccc(C#Cc3ccccc3F)cc2O[C@@H]1CN(C)C(=O)Cc1cccnc1,inactive
16,N=C(N)NCCCCN.O=S(=O)(O)O,inactive
17,CO[C@@H]1[C@H](O[P@@](=O)(S)OC[C@H]2O[C@@H](n3cnc4c(N)ncnc43)C[C@@H]2O)[C@@H](CO)O[C@H]1n1ccc(=O)[nH]c1=O,active
18,C[C@H]1CN([C@@H](C)CO)C(=O)c2cc(NC(=O)Cn3cnnn3)ccc2O[C@@H]1CN(C)S(=O)(=O)c1ccccc1,inactive
19,C[C@H](CO)N1C[C@H](C)[C@@H](CN(C)S(=O)(=O)c2cn(C)cn2)Oc2ccc(NS(=O)(=O)c3cccs3)cc2CC1=O,inactive
20,C[C@@H]1CN([C@H](C)CO)C(=O)c2cccc(NC(=O)C3CCOCC3)c2O[C@H]1CN(C)Cc1ccc(C(=O)O)cc1,inactive

row,SMILES,cytotoxicity call
1,C[C@@H]1CN([C@@H](C)CO)C(=O)c2c(c3ccccc3n2C)-c2ccccc2CO[C@H]1CN(C)C(=O)Nc1ccccc1,inactive
2,COC(=O)C[C@@H]1C[C@@H](C)[C@@H]2C(=O)c3c(O)c4c(c(O)c3C(=O)[C@@H]2[C@@H]1O)[C@H]1C[C@@H](O)[C@@]4(O)[C@@H](C)O1,active
3,COc1ccc(CN(C)C[C@@H]2OCCCC[C@@H](C)Oc3ccc(NC(=O)Nc4ccc(F)cc4)cc3C(=O)N([C@@H](C)CO)C[C@H]2C)cc1,active
4,CC(=O)O[C@H]1[C@H](Oc2cc(O)cc(O)c2C(=O)c2cc(O)cc(O)c2)O[C@H](CO)[C@@H](OC(=O)c2ccccc2)[C@@H]1O,inactive
5,NS(=O)(=O)c1ccc(NC(=O)C2CC2)cc1,active
6,C[C@H](CO)N1C[C@H](C)[C@@H](CN(C)S(=O)(=O)c2ccc(F)cc2)Oc2c(NC(=O)c3cnccn3)cccc2C1=O,inactive
7,C[C@@H]1CN([C@H](C)CO)C(=O)c2cccc(NC(=O)c3ccc(-c4nccs4)cc3)c2O[C@H]1CN(C)Cc1ccc(Cl)c(Cl)c1,inactive
8,Cc1noc(C)c1S(=O)(=O)Nc1ccc2c(c1)CC(=O)N([C@@H](C)CO)C[C@H](C)[C@H](CN(C)Cc1ccncc1)O2,inactive
9,C[C@H](CO)N1C[C@H](C)[C@@H](CN(C)S(=O)(=O)c2cccs2)OCCCC[C@H](C)Oc2ccc(NS(=O)(=O)c3ccc(Cl)cc3)cc2C1=O,active
10,C[C@@H]1CCCCO[C@H](CN(C)Cc2ccc(Cl)c(Cl)c2)[C@@H](C)CN([C@H](C)CO)C(=O)c2cc(NS(=O)(=O)c3ccccc3)ccc2O1,inactive
11,CN(C)C(=O)COC[C@]12COC[C@H]1CN(S(C)(=O)=O)C2,inactive
12,C[C@@H]1CCCCO[C@H](CN(C)Cc2ccc(Cl)c(Cl)c2)[C@H](C)CN([C@@H](C)CO)C(=O)c2cc(NS(=O)(=O)c3ccccc3)ccc2O1,inactive
13,O=C(CCCCCC(=O)Nc1ccccc1O)N/N=C/[C@H](O)[C@@H](O)[C@H](O)[C@H](O)CO[C@H]1O[C@H](CO)[C@H](O)[C@H](O)[C@H]1O,inactive
14,CC(C)(C)Oc1ccc(O)cc1,inactive
15,C[C@@H]1CCCCO[C@H](CN(C)S(=O)(=O)c2ccccc2)[C@@H](C)CN([C@H](C)CO)C(=O)c2cc(NS(=O)(=O)c3cn(C)cn3)ccc2O1,inactive
16,CC[C@@H](C)CCCCC(=O)N[C@@H](CCN)C(=O)N[C@H](C(=O)N[C@@H](CCN)C(=O)N[C@H]1CCNC(=O)[C@H]([C@@H](C)O)NC(=O)[C@H](CCN)NC(=O)[C@H](CCN)NC(=O)[C@H](CC(C)C)NC(=O)[C@@H](Cc2ccccc2)NC(=O)[C@@H](CCN)NC1=O)[C@@H](C)O,inactive
17,C[C@@H]1CN([C@H](C)CO)C(=O)c2cc(NS(=O)(=O)c3ccc(F)cc3)ccc2O[C@H]1CN(C)S(=O)(=O)c1ccccc1,inactive
18,NNC(=O)c1cccc([N+](=O)[O-])c1,inactive
19,CCSC(=O)NC1CCCCC1,inactive
20,C[C@H](CO)N1C[C@H](C)[C@H](CN(C)C(=O)Nc2ccc(C(F)(F)F)cc2)Oc2ccc(NC(=O)NC3CCCCC3)cc2C1=O,active
